Screening data from PubChem BioAssay.
This is one part of a sample in which hits are shown more often than they occur.
ERG-DNA inh: inhibitors of human ERG Ets domain-DNA interaction; P11308; Potency, µM (titrated, usually from 76.9 µM), inactives show at the highest dose FP activity, negative = inhibition, actives largely listed as inhibitors; fluorescence polarization, His-ERG Ets domain / labelled DNA; 370,000 compounds, 0.028% hits; active means well fitted inhibition curve with a large enough effect in the polarisation, with a control signal flat; inconclusive means small, poorly fitted or top-dose-only effect, or effect the other way, or a change in a side signal; inactive means no such curve, though single readings can be large or run the other way; the % refers to the polarisation;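 further: polarization taken with two DNA probes labelled with fluorescein and Texas red; potency means the concentration at half of the fitted maximal effect; % of control where 0% means no effect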
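His-tagged ERG Ets domain (1 uM in the protein solution; 300mM KCl, 50mM Tris-HCl, 1mM EDTA, 1mM DTT, pH 7.5) received compound, then a probe mix of 5 nM fluorescein-DNA and 100nM Texas-615-DNA. Fluorescence polarization was read for both dyes.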
MmCpn inh: blocks the Methanococcus maripaludis chaperonin Mm-Cpn. Potency, µM (top dose mostly 76.9 µM), for the others: top-dose activity, negative = inhibition, usual class: inhibitors. AID 504842. purified Mm-Cpn ATPase, ADP Transcreener TR-FRET. 330,000 compounds, 0.031% hits; active means well fitted inhibition curve with a large enough effect; inconclusive means small, poorly fitted or top-dose-only effect; further: potency means the concentration at half of the fitted maximal effect; on the % scale 0 is the no-effect control and ±100 the full control effect; nearly all actives have a fitted effect of over 80% in size
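Reaction buffer contained 30 mM Tris pH 7.4, 100 mM KCl, 5 mM MgCl2 and 1 mM DTT. Mm-CPN (25 nM final) hydrolysed 10 uM ATP over 30 min at 37°C; ADP was read by HTRF.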
MLL CXXC-DNA inh: blocks binding of human MLL CXXC domain to DNA; MLL-CXXC / FITC-HOXA9 DNA fluorescence polarization; Potency, µM (series often up to 115 µM), inactives show at the top dose activity change, negative = inhibition, most hits filed as inhibitors; 290,000 compounds, 0.037% hits; AID 2662; active means well fitted inhibition curve with a large enough effect in the polarisation, with a control signal flat, not every such curve was filed as active; inconclusive means small, poorly fitted or top-dose-only effect, or effect the other way, or a change in a side signal; inactive means no such curve, though single readings can be large or run the other way; the % refers to the polarisation; further: potency means the concentration at half of the fitted maximal effect
Target sequence (Q03164 whole entry, looked up, the tested form may be a part): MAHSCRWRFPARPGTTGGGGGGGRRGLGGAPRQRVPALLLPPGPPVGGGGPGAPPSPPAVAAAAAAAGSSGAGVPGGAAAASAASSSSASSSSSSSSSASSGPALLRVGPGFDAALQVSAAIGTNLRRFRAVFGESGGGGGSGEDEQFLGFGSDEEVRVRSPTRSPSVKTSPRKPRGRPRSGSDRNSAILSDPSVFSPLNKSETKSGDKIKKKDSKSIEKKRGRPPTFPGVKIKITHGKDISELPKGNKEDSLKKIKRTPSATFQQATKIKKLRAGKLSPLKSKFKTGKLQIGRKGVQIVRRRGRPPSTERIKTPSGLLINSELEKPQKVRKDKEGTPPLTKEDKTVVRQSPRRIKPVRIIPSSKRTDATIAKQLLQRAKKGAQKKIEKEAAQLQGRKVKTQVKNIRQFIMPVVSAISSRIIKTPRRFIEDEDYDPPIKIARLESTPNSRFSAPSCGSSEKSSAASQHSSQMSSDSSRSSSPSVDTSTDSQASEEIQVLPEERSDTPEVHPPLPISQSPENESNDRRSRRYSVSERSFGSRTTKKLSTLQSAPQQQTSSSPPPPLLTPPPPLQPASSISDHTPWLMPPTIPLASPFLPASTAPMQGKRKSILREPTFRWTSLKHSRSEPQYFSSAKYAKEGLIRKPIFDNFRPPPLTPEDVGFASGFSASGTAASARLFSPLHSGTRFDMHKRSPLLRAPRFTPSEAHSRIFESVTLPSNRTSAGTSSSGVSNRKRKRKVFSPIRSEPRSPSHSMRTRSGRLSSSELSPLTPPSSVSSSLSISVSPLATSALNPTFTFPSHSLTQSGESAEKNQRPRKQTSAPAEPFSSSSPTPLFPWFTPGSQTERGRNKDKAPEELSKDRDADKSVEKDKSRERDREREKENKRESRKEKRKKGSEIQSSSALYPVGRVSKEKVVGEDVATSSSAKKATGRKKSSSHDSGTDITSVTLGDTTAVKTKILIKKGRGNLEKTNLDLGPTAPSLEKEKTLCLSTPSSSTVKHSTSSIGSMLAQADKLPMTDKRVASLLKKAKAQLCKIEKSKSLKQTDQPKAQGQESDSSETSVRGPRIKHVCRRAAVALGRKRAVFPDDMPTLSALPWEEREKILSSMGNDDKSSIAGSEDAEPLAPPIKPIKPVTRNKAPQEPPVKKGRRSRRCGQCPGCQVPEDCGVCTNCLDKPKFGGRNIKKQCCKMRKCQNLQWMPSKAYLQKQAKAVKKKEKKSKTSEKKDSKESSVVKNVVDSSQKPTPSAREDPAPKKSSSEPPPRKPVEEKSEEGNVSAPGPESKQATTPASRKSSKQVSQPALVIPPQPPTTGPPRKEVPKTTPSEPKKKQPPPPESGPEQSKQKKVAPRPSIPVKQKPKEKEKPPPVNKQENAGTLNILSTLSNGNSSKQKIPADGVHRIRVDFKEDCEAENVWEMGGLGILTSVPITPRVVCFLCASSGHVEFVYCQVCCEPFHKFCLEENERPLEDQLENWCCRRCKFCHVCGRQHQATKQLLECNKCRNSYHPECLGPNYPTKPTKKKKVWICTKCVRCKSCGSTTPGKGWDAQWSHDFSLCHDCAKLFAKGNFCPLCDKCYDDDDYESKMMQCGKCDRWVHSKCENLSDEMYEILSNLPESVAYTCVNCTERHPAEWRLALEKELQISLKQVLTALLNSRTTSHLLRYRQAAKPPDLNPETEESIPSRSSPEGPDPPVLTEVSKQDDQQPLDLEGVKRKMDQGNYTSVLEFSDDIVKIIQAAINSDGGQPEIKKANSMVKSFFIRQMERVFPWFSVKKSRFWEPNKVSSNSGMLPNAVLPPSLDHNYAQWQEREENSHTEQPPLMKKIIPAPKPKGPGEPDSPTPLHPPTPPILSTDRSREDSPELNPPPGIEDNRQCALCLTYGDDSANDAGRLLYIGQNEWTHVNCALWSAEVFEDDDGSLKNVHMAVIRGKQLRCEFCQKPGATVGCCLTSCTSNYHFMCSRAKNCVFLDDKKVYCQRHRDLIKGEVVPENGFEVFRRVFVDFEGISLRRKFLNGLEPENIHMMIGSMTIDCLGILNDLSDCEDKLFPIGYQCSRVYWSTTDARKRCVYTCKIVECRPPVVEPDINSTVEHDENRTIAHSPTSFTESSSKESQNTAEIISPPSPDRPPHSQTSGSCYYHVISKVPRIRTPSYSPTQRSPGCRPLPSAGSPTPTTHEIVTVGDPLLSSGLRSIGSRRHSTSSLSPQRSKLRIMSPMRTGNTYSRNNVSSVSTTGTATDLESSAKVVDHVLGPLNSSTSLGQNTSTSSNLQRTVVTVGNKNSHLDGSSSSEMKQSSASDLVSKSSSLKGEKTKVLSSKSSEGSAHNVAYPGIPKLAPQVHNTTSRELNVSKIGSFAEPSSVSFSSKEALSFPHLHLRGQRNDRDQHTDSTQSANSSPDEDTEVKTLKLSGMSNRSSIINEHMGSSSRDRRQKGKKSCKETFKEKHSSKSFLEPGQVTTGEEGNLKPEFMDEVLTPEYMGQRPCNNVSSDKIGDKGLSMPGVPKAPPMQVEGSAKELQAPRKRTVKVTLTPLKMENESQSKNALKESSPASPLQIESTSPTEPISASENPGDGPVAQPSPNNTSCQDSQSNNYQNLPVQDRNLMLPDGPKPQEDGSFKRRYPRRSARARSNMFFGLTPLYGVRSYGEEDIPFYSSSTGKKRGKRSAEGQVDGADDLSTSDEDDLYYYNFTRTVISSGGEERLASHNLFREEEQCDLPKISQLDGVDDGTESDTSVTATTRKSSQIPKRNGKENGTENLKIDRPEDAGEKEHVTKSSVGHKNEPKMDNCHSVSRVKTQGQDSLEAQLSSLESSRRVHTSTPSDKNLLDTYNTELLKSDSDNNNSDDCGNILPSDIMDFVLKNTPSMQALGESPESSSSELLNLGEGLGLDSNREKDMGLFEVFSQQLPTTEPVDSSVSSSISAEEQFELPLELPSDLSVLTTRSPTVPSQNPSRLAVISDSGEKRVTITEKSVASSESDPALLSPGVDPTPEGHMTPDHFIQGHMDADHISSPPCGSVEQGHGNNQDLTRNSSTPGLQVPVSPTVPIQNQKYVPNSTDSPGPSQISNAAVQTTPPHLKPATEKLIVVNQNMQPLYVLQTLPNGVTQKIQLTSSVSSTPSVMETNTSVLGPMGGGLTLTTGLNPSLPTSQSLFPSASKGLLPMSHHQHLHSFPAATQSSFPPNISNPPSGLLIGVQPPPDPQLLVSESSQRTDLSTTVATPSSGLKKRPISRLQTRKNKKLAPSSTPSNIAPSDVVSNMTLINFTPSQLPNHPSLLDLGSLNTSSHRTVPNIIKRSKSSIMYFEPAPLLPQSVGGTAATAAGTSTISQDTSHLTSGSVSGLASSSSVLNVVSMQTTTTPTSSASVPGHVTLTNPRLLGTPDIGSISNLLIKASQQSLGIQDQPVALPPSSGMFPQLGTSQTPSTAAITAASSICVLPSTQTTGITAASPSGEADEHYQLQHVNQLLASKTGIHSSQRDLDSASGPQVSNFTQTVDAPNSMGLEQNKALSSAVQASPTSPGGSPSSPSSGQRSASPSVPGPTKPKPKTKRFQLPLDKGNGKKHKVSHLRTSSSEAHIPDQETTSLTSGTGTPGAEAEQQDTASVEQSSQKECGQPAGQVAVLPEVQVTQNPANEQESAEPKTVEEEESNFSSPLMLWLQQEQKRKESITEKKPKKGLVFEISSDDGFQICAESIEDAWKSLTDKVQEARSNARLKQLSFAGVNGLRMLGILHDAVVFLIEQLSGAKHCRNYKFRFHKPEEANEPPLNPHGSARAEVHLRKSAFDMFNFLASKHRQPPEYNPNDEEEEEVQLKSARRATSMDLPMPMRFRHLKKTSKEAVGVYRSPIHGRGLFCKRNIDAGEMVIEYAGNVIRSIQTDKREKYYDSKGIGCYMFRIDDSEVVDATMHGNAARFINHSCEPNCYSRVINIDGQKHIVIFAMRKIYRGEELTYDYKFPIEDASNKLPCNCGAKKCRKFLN
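Purified MLL-CXXC (added from a 7 uM solution) was preincubated 5 min at ambient with pinned compounds in 50 mM Tris-HCl pH 7.5, 50 mM NaCl, 1 mM DTT, 0.05% BSA. Fluorescein-labeled HOX-A9 DNA (50 nM solution) followed, 30 min, then polarization read.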
Menin-MLL TR inh: displaces Texas Red mutant MLL peptide from human menin; Potency, µM (highest dose often 61.6 µM), inactives show top-dose FP activity change, negative = inhibition, actives largely listed as inhibitors; 270,000 compounds, 0.23% hits; O00255; Menin + Texas Red MLL mutant peptide, fluorescence polarization; active means well fitted inhibition curve with a large enough effect in the polarisation, with a control signal flat, not every such curve was filed as active; inconclusive means small, poorly fitted or top-dose-only effect, or effect the other way, or a change in a side signal; inactive means no such curve, though single readings can be large or run the other way; the % refers to the polarisation; further: potency means the concentration at half of the fitted maximal effect; % of control where 0% means no effect
Menin-MLL FL inh: menin-MLL binding inhibition, fluorescein peptide. 290,000 tested, under 10 active. Fluorescence polarization, fluorescein-MLL peptide displacement from menin. FP activity change, % at 61.4 µM. AID 1766; active means well fitted curve in the direction sought with a large enough effect in the polarisation, not every such curve was filed as active; inconclusive means small, poorly fitted or top-dose-only effect, or effect the other way, or a change in a side signal; inactive means no such curve, though single readings can be large or run the other way; the % refers to the polarisation; further: % of control where 0% means no effect
An asterisk follows results filed as active; ? = inconclusive; . = not tested or not shown; [ ] = dose if it differs, or a comment.

SMILES	ERG-DNA inh	MmCpn inh	MLL CXXC-DNA inh	Menin-MLL TR inh	Menin-MLL FL inh
CCOC(=O)C1CCCN(C(=O)c2ccc3nc(-c4ccc(OC)c(OC)c4)c(-c4ccc(OC)c(OC)c4)nc3c2)C1 (stereo not drawn)	8%	-1%	20%	.	.
O=C(Nc1ccc(Cl)c(Cl)c1)Nc1nnc(CC2=CCCCC2)s1	11%	0%	-1%	25µM*	1
COc1cc(OC)cc(-c2nnc3n2N=C(c2ccccc2OC)CS3)c1	.	.	.	15%	7
NCC(=O)N[C@@H](CCCN=C(N)N)C(=O)NCC(=O)N[C@@H](CC(=O)O)C(=O)N[C@@H](CO)C(=O)O	.	.	.	6%	3
O=C(Cc1ccc(Cl)cc1)Nc1ccc(NC(=O)c2ccccc2)cc1	-2%	0%	4%	10µM*	-1
COc1ccc(Br)cc1CNc1ccc(N2CCOCC2)cc1	2%	-1%	1%	14µM*	-11
O=C(CNC(=O)c1ccccc1)N/N=C/C=C/c1ccccc1	25%	-4%	-1%	0%	0
Cc1cccc(C(=O)Nc2ccc(NC(=O)Cc3ccc(Cl)cc3)cc2)c1	-1%	-1%	0%	?	7
CC(C)OC(=O)c1cn(Cc2c(F)cccc2F)c2sc(-c3ccc(NC(=O)C(C)C)cc3)c(CN(C)Cc3ccccc3)c2c1=O	.	.	.	?	1
Cc1cc(C)cc(-n2nnnc2SCC(=O)Nc2nc(-c3ccc(Cl)cc3)cs2)c1	.	-3%	-4%	28µM*	6
O=C(c1cccnc1)N1CCc2ccccc2C1	0%	56µM*	-8%	-7%	-2
Cn1c(SCC(=O)C(C)(C)C)nnc1-c1ccncc1	-1%	-10%	12%	-7%	0
CCCCn1cc[n+](C)c1	.	.	.	-14%	-3
CC(C)c1nnc(NC(=O)c2nc(S(=O)(=O)Cc3ccc(F)cc3)ncc2Cl)s1	-9%	0%	?	.	.
COc1ccccc1C1(O)CCN(CCCn2c3ccccc3c3ccccc32)CC1	.	.	.	4%	3
COc1ccc(-c2cc(=O)c3ccc(F)cc3[nH]2)cc1	.	.	.	50µM*	-5[94.6 µM]
O=C1CC(N(CCc2ccccc2)C(=S)Nc2cc(Cl)ccc2Cl)C(=O)N1c1c(Cl)cccc1Cl (stereo not drawn)	-2%	2%	6%	10µM*	1
Cc1noc(C)c1-c1ccc2ncnc(NCc3ccco3)c2c1	.	.	.	-9%	3
C[Se]CC[C@H](N)C(=O)O	.	.	-8%	-3%	6
OC(CNCCc1ccc(C(F)(F)F)cc1)COc1cccc2ccccc12 (stereo not drawn)	-6%	0%	11%	1%	8
COc1cc(-c2ccc(-[n+]3nc(-c4ccccc4)nn3-c3ccc([N+](=O)[O-])cc3)c(OC)c2)ccc1-[n+]1nc(-c2ccccc2)nn1-c1ccc([N+](=O)[O-])cc1	.	.	8%	.	.
CSc1nc(=O)n2cc(C)ccc2n1	28µM*	0%	5%	6%	-3
COCCn1c(C)c(C)c(S(=O)(=O)c2ccccc2)c1N	35µM*	-2%	-6%	?	?
COC(=O)c1c(-c2ccc(OC)cc2)sc2ccc(N3CCOCC3)cc12	7%	50µM*	.	.	.
O=C(CSc1nnc2c3ccccc3c3ccccc3c2n1)Nc1ccccc1F	2%	-1%	20%	?	5
SMILES	ERG-DNA inh	MmCpn inh	MLL CXXC-DNA inh	Menin-MLL TR inh	Menin-MLL FL inh
O=C(Nc1nnc(CC2=CCCCC2)s1)c1cccs1	2%	-1%	1%	17%	4
Oc1ccc(-c2sc(Nc3ccccc3)n[n+]2-c2ccc(F)cc2)cc1	22%	40µM*	35%	-9%	11
O=S(=O)(Nc1cc(O)cc2cccnc12)c1ccc(Br)s1	.	.	.	?	0
O=C(CCNC(=O)c1ccccc1)OCC(=O)c1cccc(Cl)c1	-4%	-3%	4%	1%	3
COc1ccc(-c2csc(NC(=O)CSc3nnnn3C)n2)cc1OC	16%	-4%	.	.	.
O=C(Nc1ccc(Cl)cc1)Nc1nnc(CSCc2ccc(Cl)cc2)s1	10%	3%	-19%	7.9µM*	0
COc1ccc(C2=NNC(c3cc(Cl)cc4c3OCOC4)C2)c(O)c1 (stereo not drawn)	.	1%	29%	-18%	2
Brc1ccc(-c2nc3ccccc3s2)s1	1%	40µM*	-1%	2%	1
CC1(OC(=O)C2CCCC2)C(=O)C=C2C=C(c3ccsc3)N(C(CO)CO)C=C2C1=O (stereo not drawn)	28µM*	-1%	0%	0%[11.7 µM]	?
O=C(O)c1cc(=O)c2c3nc4ccccc4oc-3cc(=O)c2[nH]1	.	.	-12%	40µM*	9
CCOC(=O)c1ccc(NC(=O)N2CCN(C(=O)c3ccco3)CC2)cc1	35µM*	-1%	1%	-1%	-3
Cc1ccccc1NC(=O)CCC(=O)OCC(=O)c1ccc(-c2ccccc2)cc1	-9%	-21%	-16%	35µM*	-1
Oc1ccc(Cl)cc1C1=NNC(c2cc(Br)cc3c2OCOC3)C1 (stereo not drawn)	-1%	-23%	4%	10µM*	14
CCCCSc1cnn(-c2ccccc2)c(=O)c1SCCCC	-3%	40µM*	-13%	-14%	0
COc1ccccc1COCC(O)CNCCc1ccc(C(F)(F)F)cc1 (stereo not drawn)	9%	1%	13%	22µM*	-7
